SMILES strings stand for the structures. Records with an inconclusive call do not appear. Activity calls are given as the source filed them. Unless noted, calls come from the whole dose curve; as a rule, active = well fitted curve in the direction sought with a large enough effect in the repeat runs; inconclusive = weak or mixed curves; inactive = flat fitted curve, though single readings scatter. Positions of bridges follow the written chain, without caps; N, C: chain ends. Non-standard residues stand in square brackets, D forms with d. Residues, ends and D or L forms follow the SMILES beside them. pGlu = O=C1CC[C@@H](C(=O)O)N1

Assay [1] can be described thus: qHTS assay to test for compound auto fluorescence at 535 nm (green) in HEK293 cells (AID 720680). For orientation: In qHTS, concentration-response curves come from the screen itself.
Assay [2] is described as follows: qHTS assay to test for compound auto fluorescence at 460 nm (blue) in HEK293 cell free culture (AID 720681). The procedure, abridged:
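Blue fluorescence (Ex 405/Em 460 nm, triamterene-equivalent) was read immediately after pin transfer of compound or DMSO into medium (DMEM, 10% FBS) without cells.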

Assay [3] can be described thus: qHTS assay to test for compound auto fluorescence at 535 nm (green) in HEK293 cell free culture (AID 720682). In a few lines: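 Green-label autofluorescence (485 nm excitation, 535 nm emission) measured on compound added to cell-free culture medium (DMEM, 10% FBS). Output is expressed relative to fluorescein.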
Assay [4] can be described thus: qHTS assay to test for compound auto fluorescence at 590 nm (red) in HepG2 cell free culture (AID 720684). The procedure, abridged:
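Plate contents were MEM with 10% FBS plus test compound or DMSO, no cells. Fluorescence was recorded with 540 nm excitation and 590 nm emission.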

A short description of assay [5]: qHTS assay to test for compound auto fluorescence at 460 nm (blue) in HepG2 cell free culture (AID 720685). The procedure, abridged: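 Compound (23 nL) or DMSO pinned into cell-free MEM with 10% FBS; blue fluorescence read at 405/460 nm excitation/emission, expressed as auto-fluorescence equivalency to triamterene.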
Assay [6] can be described thus: qHTS assay to test for compound auto fluorescence at 535 nm (green) in HepG2 cell free culture (AID 720686).
Assay [7] is described as follows: qHTS assay to test for compound auto fluorescence at 460 nm (blue) in HepG2 cells (AID 720687). In a few lines:
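Blue-channel autofluorescence (Ex/Em 405/460 nm, triamterene-equivalent) was measured after 1 hr compound exposure at 37 C, 5% CO2. Cells were HepG2, plated overnight at 37 C in MEM plus 10% FBS.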

Assay [8] is described as follows: qHTS assay to test for compound auto fluorescence at 590 nm (red) in HEK293 cell free culture (AID 720683). In a few lines:
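Red-channel autofluorescence of compounds in culture medium (DMEM, 10% FBS), no cells, measured at 540/590 nm. Rose Bengal sodium is the reference fluorophore for equivalence.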

For assay [9], the target named is Glucocorticoid receptor (Homo sapiens) (UniProt P04150). Briefly: qHTS assay to identify small molecule agonists of the glucocorticoid receptor (GR) signaling pathway (AID 720691; active = well fitted activation curve with a large enough effect in the signal ratio in the repeat runs, not every such curve was filed as active; the % refers to the signal ratio). To be noted: GR-bla HeLa, beta-lactamase reporter ratio, 18 h; activation: at 62.4 µM (top of the series). In a few lines: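 Reporter read-out: fluorescence intensity following 2 h room-temperature LiveBLAzer B/G FRET substrate loading. Prior step: GR-bla HeLa cells held 4 h, then treated 18 h at 37 C.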

Assay [10] has the same target. Briefly: qHTS assay to identify small molecule antagonists of the glucocorticoid receptor (GR) signaling pathway (AID 720692; active = well fitted inhibition curve with a large enough effect in the signal ratio in the repeat runs, not every such curve was filed as active; the % refers to the signal ratio; note: potency is the fitted concentration of half-maximal effect). The procedure, abridged: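 Dexamethasone (5 nM final) stimulated a stably integrated GRE-beta-lactamase reporter in HeLa cells during 18 h co-incubation with compounds; signal was quantified as fluorescence intensity of B/G FRET substrate after 2 h.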

Glucocorticoid receptor (Homo sapiens), sequence (P04150 whole entry, looked up): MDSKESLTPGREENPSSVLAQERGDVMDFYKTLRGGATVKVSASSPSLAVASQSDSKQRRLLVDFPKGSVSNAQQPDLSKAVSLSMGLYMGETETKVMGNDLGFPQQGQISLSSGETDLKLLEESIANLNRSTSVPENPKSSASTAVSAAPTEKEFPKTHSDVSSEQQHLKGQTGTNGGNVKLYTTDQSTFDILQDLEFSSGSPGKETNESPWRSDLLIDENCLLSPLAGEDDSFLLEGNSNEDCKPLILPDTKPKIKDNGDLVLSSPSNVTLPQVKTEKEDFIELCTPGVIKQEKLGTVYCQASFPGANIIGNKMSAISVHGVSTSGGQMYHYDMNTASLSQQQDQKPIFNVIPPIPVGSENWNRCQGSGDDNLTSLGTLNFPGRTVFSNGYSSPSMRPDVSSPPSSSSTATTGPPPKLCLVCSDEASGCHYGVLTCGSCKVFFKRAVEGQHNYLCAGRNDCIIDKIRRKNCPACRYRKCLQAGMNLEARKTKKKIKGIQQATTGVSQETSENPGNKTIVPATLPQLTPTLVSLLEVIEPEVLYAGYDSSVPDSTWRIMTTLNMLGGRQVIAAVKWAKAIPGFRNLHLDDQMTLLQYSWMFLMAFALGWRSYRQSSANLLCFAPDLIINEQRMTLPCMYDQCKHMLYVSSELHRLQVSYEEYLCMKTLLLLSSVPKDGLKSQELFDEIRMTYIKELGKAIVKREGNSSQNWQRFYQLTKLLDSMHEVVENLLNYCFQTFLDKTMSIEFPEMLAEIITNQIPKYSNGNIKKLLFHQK

As to `CC(O)[C@H]1CC[C@H]2[C@@H]3CC[C@@H]4C[C@@H](O)CC[C@]4(C)[C@H]3CC[C@]12C` (some centres undefined), the Potency result in assay [1], in assay [2], in [3], in assay [4] and in [6] was “inactive” in each case. Moreover, the result in assay [5] and in [7] was inactive.

With `NC(=S)N=Nc1ccc(NN=C(N)N)cc1`, the Potency entry in assay [1], in assay [2], in [3], in assay [4] and in assay [6] was “inactive” in each case. Besides, the call in assay [5] and in assay [7] was inactive.

As to `C=C1C(=C/C=C2\CCC[C@]3(C)[C@@H]([C@H](C)CCCC(C)(C)O)CC[C@@H]23)C[C@@H](O)C[C@@H]1O`, the Potency entry in assay [1], in [2], in assay [3], in assay [8] and in [6] was “inactive” in each case. For the same compound, the call in assay [5] and in assay [7] was inactive.

Regarding `CNC(C)[C@@H]1CC[C@@H](N)[C@@H](O[C@H]2[C@H](O)[C@@H](O[C@H]3OC[C@](C)(O)[C@H](NC)[C@H]3O)[C@H](N)C[C@@H]2N)O1` (some centres undefined), the Potency entry in [1], in assay [2], in assay [3], in [8] and in assay [6] was “inactive” each time. Also, the result in assay [5] and in assay [7] was inactive.

`O=C(O)c1ccc(NC(=O)[C@H](Cc2ccc(O)cc2)NC(=O)c2ccccc2)cc1`: the Potency entry in [1], in assay [2], in assay [3], in assay [8] and in assay [6] was “inactive” each time. In addition, the call in assay [5] and in assay [7] was inactive.

With `CC(CCc1ccc(O)cc1)NCC(O)c1ccc(O)cc1` (centres undefined), the Potency result in assay [1], in assay [2], in assay [3], in assay [4] and in [6] was “inactive” in each case. Besides, the outcome in assay [5] and in assay [7] was inactive.

`CC(=O)OCC(=O)[C@@]1(O)[C@H](C)C[C@H]2[C@@H]3C[C@H](F)C4=CC(=O)C=C[C@]4(C)[C@H]3[C@@H](O)C[C@@]21C`: the Potency result in assay [1], in assay [2], in assay [3], in assay [4] and in assay [6] was “inactive” throughout. The compound was classed as inactive in assay [5] and in assay [7].

Regarding `CO[C@@]1(NC(=O)C2SC(=C(C(N)=O)C(=O)O)S2)C(=O)N2C(C(=O)O)=C(CSc3nnnn3C)CS[C@@H]21` (some centres undefined), the Potency result in assay [1], in assay [2], in [3], in [8], in assay [6] and in assay [9] was “inactive” throughout. Also, the Potency entry in [10] is “inactive”. In addition, the result in assay [5] and in assay [7] was inactive.

For `C[C@]12CC[C@@H]3c4ccc(O)cc4CC[C@H]3[C@@H]1CC[C@@H]2OP(=O)(O)O`, the Potency entry in assay [1], in assay [2], in [3], in [8] and in [6] was “inactive” throughout. The compound was called inactive in [5] and in assay [7].

In the case of `O=[N+]([O-])c1c(Cl)cccc1-c1c[nH]cc1Cl`, the Potency result in assay [1], in [2], in [3], in assay [8], in assay [6] and in assay [9] was “inactive” in each case. The compound was called inactive in assay [5] and in [7]. In addition, the Potency in assay [10] was 21.3 µM (active).

For the compound `CCN(CC)CCOc1ccc(-c2nc3cc(Cl)ccc3s2)cc1`, the Potency entry in assay [1], in [2], in assay [3], in assay [8], in [6] and in assay [9] was “inactive” each time. The compound was called inactive in assay [5] and in [7].

As for `CCCCCCCCCCCCCCCC(=O)O[C@@H]1[C@@H](O)[C@@H](O)[C@@H]([C@H](NC(=O)[C@@H]2C[C@@H](CCC)CN2C)[C@H](C)Cl)O[C@@H]1SC`, the Potency result in assay [1], in assay [2], in [3], in [8], in assay [6] and in assay [9] was “inactive” each time. For the same compound, the Potency entry in [10] was “inactive”. Also, the compound was classed as inactive in assay [5] and in assay [7].

Consider `CC[C@H](C)[C@H](NC(=O)[C@H](Cc1ccccc1)NC(=O)[C@H](C)NC(=O)[C@H](CC(=O)O)NC(=O)[C@H](CCCCN)NC(=O)[C@H](CO)NC(=O)[C@@H]1CCCN1C(=O)[C@@H]1CCC(=O)N1)C(=O)NCC(=O)N[C@@H](CC(C)C)C(=O)N[C@@H](CCSC)C(N)=O` ([pGlu]PSKDAFIGLM-NH2), for which the Potency result in assay [1], in assay [2], in [3] and in assay [8] was “inactive” in each case. Moreover, the outcome in assay [5] and in [7] was inactive.

For `COC(=O)[C@H]1[C@H]2C[C@@H]3c4[nH]c5ccccc5c4CCN3C[C@H]2C[C@@H](OC(=O)c2cc(OC)c(OC)c(OC)c2)[C@@H]1OC`, the Potency entry in [1], in assay [2], in [3], in assay [8] and in [6] was “inactive” throughout. Besides, the result in assay [5] and in [7] was inactive.

Consider `Oc1cc(O)cc(O)c1`, for which the Potency result in [1], in [2], in assay [3], in assay [8], in [6] and in [9] was “inactive” each time. Also, the result in assay [5] and in [7] was inactive.

On to `C=CCNC1=C2C[C@@H](C)C[C@H](OC)[C@H](O)[C@@H](C)/C=C(\C)[C@H](OC(N)=O)[C@@H](OC)/C=C\C=C(/C)C(=O)NC(=CC1=O)C2=O`, for which the Potency entry in assay [1], in assay [2], in [3], in assay [8] and in [9] was “inactive” throughout. Also, the outcome in assay [5] and in assay [7] was inactive.

As for `NCCCC[C@H](NC(=O)[C@@H]1CCCN1C(=O)[C@@H]1CSSC[C@H](NC(=O)CNC(=O)CNC(=O)CN)C(=O)N[C@@H](Cc2ccc(O)cc2)C(=O)N[C@@H](Cc2ccccc2)C(=O)N[C@@H](CCC(N)=O)C(=O)N[C@@H](CC(N)=O)C(=O)N1)C(=O)NCC(N)=O` (H-GGGCYFQNCPKG-NH2; disulfide 4-9), the Potency result in assay [1], in [2], in [3], in assay [8], in assay [6] and in [9] was “inactive” in each case. For the same compound, the Potency entry in assay [10] is “inactive”. The result in assay [5] and in assay [7] was inactive.

As to `O=C(O)CCC/C=C\C[C@@H]1[C@@H](/C=C/[C@@H](O)COc2cccc(Cl)c2)[C@H](O)C[C@@H]1O`, the Potency entry in assay [1], in assay [2], in assay [3], in [8] and in assay [6] was “inactive” throughout. Also, the result in assay [5] and in assay [7] was inactive.

For `O=C(NOC[C@H](O)CO)c1ccc(F)c(F)c1Nc1ccc(I)cc1F`, the Potency entry in assay [1], in assay [2], in assay [3], in [8] and in assay [6] was “inactive” each time. In [5], the compound was classed as inactive.

With `C/C=C1\NC(=O)[C@H]2CSSCC/C=C/[C@H](CC(=O)N[C@H](C(C)C)C(=O)N2)OC(=O)C(C(C)C)NC1=O` (some centres undefined), the Potency result in [1], in assay [2], in assay [3], in [8] and in assay [6] was “inactive” in each case. In addition, the call in [5] and in assay [7] was inactive.

As for `NCCC[C@H](N)C(=O)O`, the Potency result in assay [1], in assay [2], in [3], in assay [8] and in assay [6] was “inactive” throughout. In addition, the call in [5] and in assay [7] was inactive.

With `OC[C@@H](O)C(O)[C@H](O)CO`, the Potency result in [1], in assay [2], in assay [3], in [8], in [6] and in assay [9] was “inactive” throughout. Besides, the Potency entry in [10] was “inactive”. Further, the compound was classed as inactive in assay [5] and in [7].

For the origin of these results see PubChem BioAssay (Tox21).
